In the supplement of paper PMC4166925:
± gives the standard deviation of the averaged measurements. In all, about 33,000 sequences were measured (“E-score (dimensionless, -0.5 to 0.5)”: median about -0.046, highest 2% from about 0.36 on). For the sample, the highest values were picked, then their nearest neighbours and some sequences at random.

system: T1, SpTbr T-box DNA-binding domain (GST fusion); experiment: PBM E-score of 8-mer (E-score (dimensionless, -0.5 to 0.5)); Tbr is Tbrain of the sea star Patiria miniata (Pm) or the sea urchin Strongylocentrotus purpuratus (Sp); higher = stronger binding preference; details: the construct has about 5 more residues each side
T1 sequence: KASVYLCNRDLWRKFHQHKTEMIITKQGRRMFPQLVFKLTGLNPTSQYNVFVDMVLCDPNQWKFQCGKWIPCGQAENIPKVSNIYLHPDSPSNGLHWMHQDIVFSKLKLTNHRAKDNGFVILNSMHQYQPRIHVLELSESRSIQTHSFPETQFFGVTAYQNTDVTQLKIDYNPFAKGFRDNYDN
Method: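 Universal protein-binding microarray (Agilent AMADID 016060, 60-bp probes with a 35-bp variable region) incubated with 200 nM GST-fused Strongylocentrotus purpuratus Tbr T-box DNA-binding domain (residues 362-554) in PBS pH 7.5. Scored for every ungapped 8-mer (given with its reverse complement) as E-score (range -0.5 to 0.5; >0.45 counts as bound) and Z-score of median probe intensity. Two replicate arrays (datasets 1 and 2).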
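Note: protein at 200 nM in PBS on universal double-stranded arrays.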

| Sequence | PBM E-score of 8-mer |
| --- | --- |
| CCTCGCGA | 0.306 ± 0.0057 |
| CTGAGAAC | 0.0561 ± 0.038 |
| CGAGGTGC | 0.445 ± 0.0072 |
| GGCGCGAC | 0.369 ± 0.017 |
| GGTCAGAC | -0.274 ± 0.051 |
| ATACCTGC | -0.0105 ± 0.0085 |
| CTCGCGAC | 0.311 ± 0.025 |
| CGTGCGAA | 0.4443 ± 0.0016 |
| AGTGCTAC | 0.245 ± 0.027 |
| ACACTTGG | 0.367 ± 0.022 |
| AAGTTGGT | -0.0114 ± 0.097 |
| ATGACGGA | -0.139 ± 0.0034 |
| GGAGTCAA | -0.0304 ± 0.04 |
| CTAACACA | 0.354 ± 0.0043 |
| GCGTGCCA | 0.128 ± 0.01 |
| AGTCTGGG | -0.278 ± 0.029 |
| GAAGTCGA | 0.107 ± 0.051 |
| AGCTAGCG | 0.0935 ± 0.042 |
| CCTCGTAC | -0.22 ± 0.0077 |
| ACCTGTAC | -0.148 ± 0.024 |
| GACACATC | 0.363 ± 0.028 |
| CCTGACAC | 0.427 ± 0.01 |

| Sequence | PBM E-score of 8-mer |
| --- | --- |
| CGCTTTAA | -0.169 ± 0.035 |
| CAGCTTGG | -0.00698 ± 0.044 |
| GCGCGTGA | 0.344 ± 0.033 |
| AGTGTGGA | 0.373 ± 0.035 |
| CGGCCCAG | -0.2798 ± 0.0014 |
| AGGCTAAT | -0.255 ± 0.1 |
| GTGTTATA | 0.4 ± 0.034 |
| AGCGTGAC | 0.3372 ± 0.0013 |
| TGTTAACA | 0.421 ± 0.029 |
| CGGCTTGC | -0.14 ± 0.0054 |
| TATGATAA | -0.00343 ± 0.017 |
| GATGCAAA | 0.0247 ± 0.033 |
| GTGCTCTA | -0.178 ± 0.029 |
| GGTGAGAA | 0.4745 ± 0.0016 |
| AATCACAC | 0.457 ± 0.011 |
| AGAGGGCC | -0.194 ± 0.097 |
| AACCTCTC | -0.0774 ± 0.028 |
| AAGGTGGA | -0.0733 ± 0.085 |
| ATCAATCC | -0.172 ± 0.082 |
| GAAGGTAC | -0.239 ± 0.019 |
| CAAGCTTC | -0.215 ± 0.013 |
| CGTGTGAG | 0.4011 ± 0.0033 |

| Sequence | PBM E-score of 8-mer |
| --- | --- |
| ACGCACCG | 0.0314 ± 0.086 |
| ACTAGGTG | 0.403 ± 0.012 |
| GAGTGTGA | 0.478 ± 0.0052 |
| GATGTCAA | 0.197 ± 0.0064 |
| GAATCGTA | -0.0254 ± 0.00061 |
| ATTGTCAG | 0.0298 ± 0.045 |
| AACAGCTA | 0.232 ± 0.018 |
| CAGAATGC | 0.0116 ± 0.023 |
| ATGGGAAC | -0.109 ± 0.011 |
| TGCTAACA | 0.369 ± 0.022 |
| CACACCAC | 0.394 ± 0.015 |
| TCGCCAGA | 0.0255 ± 0.017 |
| GTCTCACA | 0.382 ± 0.0069 |
| CGTGCTAA | 0.349 ± 0.0041 |
| CCACCTTA | 0.213 ± 0.01 |
| GAGGCTCA | -0.129 ± 0.025 |
| ATCGTTGC | -0.00439 ± 0.021 |
| CTTGCCAA | 0.153 ± 0.021 |
| CCGCGAAC | 0.338 ± 0.0083 |
| AAGTGTCC | 0.2466 ± 0.0019 |
| ATAGCCGG | -0.203 ± 0.015 |
| TCGCGCCA | 0.384 ± 0.009 |

| Sequence | PBM E-score of 8-mer |
| --- | --- |
| ACCATAGC | 0.0118 ± 0.017 |
| CGTGTCAA | 0.4367 ± 0.0011 |
| CCAAGGCA | -0.112 ± 0.0028 |
| AATCCCAC | 0.151 ± 0.013 |
| ACTGTGAC | 0.237 ± 0.023 |
| CGCGACCG | 0.29 ± 0.031 |
| CGGTGTGC | 0.0403 ± 0.015 |
| GTGTGATA | 0.459 ± 0.0047 |
| AGTGCTGA | 0.0461 ± 0.029 |
| CTGTGAAC | 0.4126 ± 0.00049 |
| ACCGACAA | -0.0797 ± 0.034 |
| CAAGTAGA | -0.0961 ± 0.025 |
| ACGAGTAT | -0.0491 ± 0.014 |
| ATTCTCAG | 0.0379 ± 0.094 |
| CATTGTCG | 0.038 ± 0.0095 |
| CCGAAATC | -0.048 ± 0.0049 |
| CACCACCA | 0.145 ± 0.0054 |
| AAAAGGTA | -0.207 ± 0.011 |
| AACACTCA | 0.31 ± 0.0041 |
| GGTTGTTA | 0.213 ± 0.048 |
| CTCTGGGA | 0.00265 ± 0.049 |
